Screens (PubChem BioAssay)
IL-1B inflam inh – qHTS for Inhibitors of Inflammasome Signaling: IL-1-beta AlphaLISA Primary Screen. AID 743279, 2014. activity change, % at 57.5 µM. THP-1 LPS/ATP IL-1B secretion, AlphaLISA, 16 h; hits give low values. actives 4.7% (n = 360,000); in the data active means activity change below about -50%; inconclusive means mostly about -30% to -49%; further: on the % scale 0 is the no-effect control and ±100 the full control effect
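Secreted IL-1B measured by AlphaLISA bead assay after 16 h compound exposure of THP-1 cells; compounds (final up to 57.5 uM) added 1 h before LPS (250 ng/mL) and ATP (1.25 mM) stimulation; lower signal means less secretion.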
MCF10A rereplic – A quantitative high throughput screen for small molecules that induce DNA re-replication in MCF 10a normal breast cells. MCF 10A DNA re-replication, Hoechst nuclear intensity, 48 h. Potency, µM (top dose mostly 46.1 µM), without a hit: at the top dose activity, positive = re-replication, actives largely listed as activators. actives 2.9% (n = 350,000). AID 624296, 2012; further: potency means the concentration at half of the fitted maximal effect; % of control where 0% means no effect; nearly all actives have a fitted effect of over 50% in size
DT40 TDP1 CPT – qHTS for Inhibitors of human tyrosyl-DNA phosphodiesterase 1 (TDP1): qHTS in cells in presence of CPT; actives 12% (n = 420,000); AID 686979, 2013; Potency, µM (top dose mostly 46.2 µM), for the others: at the highest dose activity change, negative = growth inhibition, usual class: inhibitors; chicken DT40 Tdp1-/-;hTDP1 cells + 20 nM CPT, ATP luminescence, 48 h; further: potency means the concentration at half of the fitted maximal effect; on the % scale 0 is the no-effect control and ±100 the full control effect; nearly all actives have a fitted effect of over 55% in size
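Cell growth measured by CellTiter-Glo luminescence after a minimum 48 h, 37 C compound exposure with 20 nM CPT in Tdp1-knockout DT40 cells stably expressing hTDP1, seeded 400/well; qHTS titration format.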
DT40 TDP1 no CPT – qHTS for Inhibitors of human tyrosyl-DNA phosphodiesterase 1 (TDP1): qHTS in cells in absence of CPT | DT40 Tdp1-/- hTDP1 cells, no CPT, ATP luminescence, 48 h | Potency, µM (top dose mostly 46.2 µM), inactives show at the highest dose activity change, negative = growth inhibition, most hits filed as inhibitors | actives 15% (n = 420,000); further: potency means the concentration at half of the fitted maximal effect; on the % scale 0 is the no-effect control and ±100 the full control effect; nearly all actives have a fitted effect of over 55% in size
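Stably hTDP1-transfected Tdp1-null chicken DT40 cells were treated with library compounds minus camptothecin and grown for at least 48 hr at 37 °C, after which cellular ATP was quantified by luminescence.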
Chronic BCR inh – qHTS Assay to Find Inhibitors of Chronic Active B-Cell Receptor Signaling; ABC-DLBCL IkBa-CBG/CBR reporter, luminescence ratio, 4 h; Potency, µM (series often up to 46.1 µM), for inactives: at the top dose activity change, negative = inhibition, usual class: inhibitors; actives 0.05% (n = 340,000); AID 493014, 2011; active means well fitted inhibition curve with a large enough effect in the signal ratio, with a control signal flat, not every such curve was filed as active; inconclusive means small, poorly fitted or top-dose-only effect, or effect the other way, or a change in a side signal; the % refers to the signal ratio;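 further: potency means the concentration at half of the fitted maximal effect; plate controls were basal doxycycline-induced cells for no effect and cells given 10 µM MG132 for full effect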
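Concentration-response series (up to 46 uM) were applied to TMD8 dual-reporter cells for 4 h at 37C with doxycycline. Green/red ratio, after filter-overlap correction, defined %Activity; red signal alone was normalised to basal cells and zero luminescence.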
SW480 rerep – A quantitative high throughput screen for small molecules that induce DNA re-replication in SW480 colon adenocarcinoma cells; Potency, µM (top dose mostly 46.1 µM), for the others: top-dose re-replication activation, hits mostly activators; AID 624297, 2012; SW480 DNA re-replication, Hoechst DNA content imaging, 48 h; actives 1.8% (n = 340,000); further: potency means the concentration at half of the fitted maximal effect; % of control where 0% means no effect; nearly all actives have a fitted effect of over 55% in size
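Cells (250 per well) received 23 nL compound or DMSO by pin tool and were kept 48 hr at 37 C, 5% CO2. Nuclei were then stained with Hoechst for 40 min and scanned for DNA content.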
* hit, by the source's call; ? = inconclusive; . = no result given; [ ] = another dose, or the depositor's remark. Most compounds without a hit are left out; they make up all but 19% or so of the library. Unless noted, the call rests on the fitted dose curve; in most records, active means well fitted curve in the direction sought with a large enough effect; inconclusive means small, poorly fitted or top-dose-only effect, or another doubt; inactive means no such curve, though single readings can be large; an effect the other way counts as inactive or inconclusive.

SMILES	IL-1B inflam inh	MCF10A rereplic	DT40 TDP1 CPT	DT40 TDP1 no CPT	Chronic BCR inh	SW480 rerep
O=C(Nc1nncs1)c1cc2c(s1)CCC2	-15	-4%	-26%	-24%	?	-1%
O=C(CCS(=O)(=O)c1nc(-c2ccc3c(c2)OCO3)cc(C(F)(F)F)n1)Nc1ccccc1F	.	.	7.3µM*	8.2µM*	.	.
CN(Cc1ccccc1)C(=O)c1cnc2n(c1=O)CCS2	-10	-1%	-29%	-10%	-1%	-2%
COc1ccc(/C=C/C(=O)c2ccc(C)c([N+](=O)[O-])c2)cc1O	?	?	?	13µM*	?	?
CCc1cccc(CC)c1NC(=S)N1CCn2cccc2C1c1cccnc1 (configuration not stated)	-10	?	?	?	0%	-46%
Cc1c(Cl)cccc1-n1nnc(-c2nc(-c3ccc4c(c3)OCO4)no2)c1C	.	.	23µM*	?	.	.
CCCCCc1c(C)nc(Nc2ccc(F)cc2)[nH]c1=O	-3	113%	?	16µM*	-10%	?
Cc1cc(C)c2cc(C#N)c(NCCNC(=O)c3ccncc3)nc2c1	-13	.	?	-26%	.	.
CC(=O)Nc1ccc(NC(=O)CSc2cn(CC(=O)N(C(C)C)C(C)C)c3ccccc23)cc1	.	.	-29%	?	.	.
C=C[C@@]1(C)CC(=O)[C@]2(O)[C@@]3(C)[C@@H](O)CCC(C)(C)[C@@H]3[C@H](OC(C)=O)[C@H](O)[C@@]2(C)O1	-21	2%	16%	-15%	.	2%
Cn1c(SCC(=O)NNC(=O)Cc2ccccc2)nnc1-c1ccc(Cl)cc1	-26	-1%	-11%	-7%	-3%	-2%
Cc1ccc(C)c(-c2cc(C(=O)Nc3sc(C)c(C)c3C(N)=O)c3ccccc3n2)c1	?	?	21µM*	?	13%	22%
C=CCN(c1ccccc1)S(=O)(=O)c1cccc(C(=O)Nc2nc3ccccc3[nH]2)c1	-20	26%	21µM*	13µM*	?	7%
COc1ccc(CC(=O)NCC(c2cccs2)S(=O)(=O)c2ccc(Cl)cc2)cc1 (configuration not stated)	.	.	?	?	11%	.
Cn1c(=O)c2c(nc(NCc3ccccc3)n2Cc2ccc(Cl)c(Cl)c2)n(C)c1=O	.	.	8.2µM*	7.3µM*	.	.
COc1ccc(S(=O)(=O)N(CCc2ccccc2)CC(=O)Nc2ccc(C)c(C)c2)cc1OC	.	.	15µM*	16µM*	.	.
Cc1ccc(NS(=O)(=O)c2c(C)nc3sccn3c2=O)c(C)c1	60	-4%	-29%	-25%	6%	-15%
COc1ccccc1NC(=O)c1ccccc1SC	-15	-4%	0%	-8%	2%	-8%
Cc1c(NC(=O)COC(=O)c2cc(-c3cccc4ccccc34)nc3ccccc23)c(=O)n(-c2ccccc2)n1C	9	?	?	-19%	3%	0%
O=C(Nc1nnc(C2=COCCO2)o1)c1ccc(F)cc1	-1	-2%	?	?	?	?
CCn1c(-c2cccnc2Cl)nc2cc(Cl)c(Cl)cc21	5	29%	18µM*	?	-28%	6%
Cc1cc(C)c2c(c1)c1nnc(SCCN3CCOCC3)nc1n2C	-1	10%	-8%	8.2µM*	-1%	-6%
Cc1ccc(-c2nc(CSc3nc4ccccc4c(=O)n3C)cs2)cc1	0	?	18µM*	26µM*	0%	-4%
CC(=O)Nc1ccc(NC(=O)c2cccc(S(=O)(=O)N3CCCCCC3)c2)cc1	83	?	?	?	0%	-4%
